This excerpt belongs to a sample that is enriched for hits.
RORg inh: inhibitors of mouse ROR gamma transcriptional activity; P51450; Drosophila S2 Gal4-RORgamma UAS-luciferase reporter, 20 h; Potency, µM (highest dose often 53.6 µM), for inactives: top-dose activity change, negative = inhibition, hits mostly inhibitors; 310,000 compounds, 5.4% hits; AID 2551; note: potency is the fitted concentration of half-maximal effect; % is set by controls: 0 for no effect and ±100 for the full control effect; nearly all actives have a fitted effect of over 60% in size
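Stable Schneider cell line, Gal4 DNA-binding domain fused to ROR gamma, UAS-luciferase. Cmpd 1 hr RT → CuSO4 700 uM final → 20 hr RT → luciferase reagent 10 min → luminescence.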
Giardia kill: kills Giardia lamblia. Giardia lamblia trophozoite viability. 340,000 compounds, 0.15% hits. AID 540267. activity change, % at 7.66 µM, hits read low; in the data active = activity change below about -80%; inconclusive = between about -30% and that limit;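 note: parasites exposed to compound for two days anaerobically before the ATP read; % is set by controls: 0 for no effect and ±100 for the full control effect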
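Giardia lamblia trophozoites (100 cells/well) were incubated with compounds for 48 h at 37 deg C under anaerobic conditions. Viability was read as ATP content by one-step luminescence after 15-30 min at room temperature.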
Integrin act MD: activators of alpha7 integrin expression for muscular dystrophy; 350,000 compounds, 0.064% hits; Potency, µM (titrated, usually from 38.3 µM), without a hit: top-dose activation, hits mostly activators; alpha7betagal myoblasts, beta-gal FDG fluorescence, 48 h; AID 624291;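 note: potency is the fitted concentration of half-maximal effect; 100% = response of the positive control SU9516; nearly all actives have a fitted effect of over 60% in size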
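Alpha7betagal+/- myoblasts (passage 13) were plated 16-24 hr, then exposed to compounds (1:260 dilution of DMSO stock) for 48 hours at 37C. After MPER lysis, β-galactosidase reporter activity was read as FDG fluorescence (ex 480/em 540) after 30 minutes.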
ERG Ets-DNA blk: ERG Ets/DNA interaction inhibition; fluorescence polarization, His-ERG Ets domain / labelled DNA; 370,000 compounds, 0.028% hits; Potency, µM (titrated, usually from 76.9 µM), for the others: at the top dose FP activity, negative = inhibition, most hits filed as inhibitors; P11308; AID 624246; active = well fitted inhibition curve with a large enough effect in the polarisation, with a control signal flat; inconclusive = small, poorly fitted or top-dose-only effect, or effect the other way, or a change in a side signal; inactive = no such curve, though single readings can be large or run the other way; the % refers to the polarisation;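 note: polarization taken with two DNA probes labelled with fluorescein and Texas red; potency is the fitted concentration of half-maximal effect; % of control where 0% means no effect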
Target sequence (P11308 whole entry, looked up, the tested form may be a part): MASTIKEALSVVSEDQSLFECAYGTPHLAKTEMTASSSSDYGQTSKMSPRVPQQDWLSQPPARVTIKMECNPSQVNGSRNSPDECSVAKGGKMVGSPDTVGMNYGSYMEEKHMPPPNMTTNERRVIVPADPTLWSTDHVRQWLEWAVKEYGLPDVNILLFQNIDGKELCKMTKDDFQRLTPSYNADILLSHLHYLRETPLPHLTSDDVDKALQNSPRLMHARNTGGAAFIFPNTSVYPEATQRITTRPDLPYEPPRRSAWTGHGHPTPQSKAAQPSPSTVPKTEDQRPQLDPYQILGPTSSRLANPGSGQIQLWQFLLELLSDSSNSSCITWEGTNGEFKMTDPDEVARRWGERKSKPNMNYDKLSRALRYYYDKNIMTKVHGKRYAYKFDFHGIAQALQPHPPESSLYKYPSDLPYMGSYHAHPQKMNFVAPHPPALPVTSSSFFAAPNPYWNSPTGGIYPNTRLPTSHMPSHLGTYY
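His-tagged ERG Ets domain (1 uM in the protein solution; 300mM KCl, 50mM Tris-HCl, 1mM EDTA, 1mM DTT, pH 7.5) received compound, then a probe mix of 5 nM fluorescein-DNA and 100nM Texas-615-DNA. Fluorescence polarization was read for both dyes.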
VP16 counter: Gal4-VP16 reporter inhibition counter-screen; Drosophila S2 Gal4-VP16 UAS-luciferase, luminescence, 20 h; Potency, µM (top dose mostly 53.6 µM), for the others: top-dose activity, negative = inhibition, most hits filed as inhibitors; 310,000 compounds, 3.5% hits; AID 2546;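 note: Gal4-VP16 expression switched on by copper sulfate through the metallothionein promoter; potency is the fitted concentration of half-maximal effect; % is set by controls: 0 for no effect and ±100 for the full control effect; nearly all actives have a fitted effect of over 50% in size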
The depositor's hits bear a star; ? = inconclusive; · = no result shown; [ ] = another dose, or the depositor's remark. Unless noted, calls come from the whole dose curve; as a rule, active = well fitted curve in the direction sought with a large enough effect; inconclusive = small, poorly fitted or top-dose-only effect, or another doubt; inactive = no such curve, though single readings can be large; an effect the other way counts as inactive or inconclusive.

SMILES	RORg inh	Giardia kill	Integrin act MD	ERG Ets-DNA blk	VP16 counter
O=C(NCc1cccs1)c1nc2c(nnn2Cc2ccccc2Cl)c(=O)[nH]1	10µM*	-10.9	-24.0%	-0.5%	2.82µM*
O=C(CC(Nc1ccc(Cl)cc1)C(=O)O)c1ccccc1 (centres undefined)	5.01µM*	2.4	-2.0%	3.7%	5.01µM*
CC(C)CNC(=O)[C@H]1N2C(=O)c3ccccc3C2SC1(C)C (some centres undefined)	24.1%	0.5	13.9%	8.4%	17.9%
COc1ccc(C(=O)Nc2nnc(C3=COCCO3)o2)cc1	2.24µM*	-10.8	12.9%	-0.1%	2µM*
Cc1ccccc1NC(=O)c1c(NC(=O)c2ccco2)sc2c1CCC(C(C)(C)C)C2 (centres undefined)	·	·	·	-2.6%	·
NC(=O)CC(NC(=O)c1cccc(Br)c1)c1ccc(N2CCC(Br)CC2)c([N+](=O)[O-])c1 (centres undefined)	35.3%	-7.9	-8.2%	-1.3%	?
O=C(c1ccco1)N1CCN(C/C=C/c2ccccc2)CC1	17.4%	-3.8	-4.0%	0.1%	-4.0%
C/C(CC(=O)Nc1ccc([N+](=O)[O-])cc1)=N\NC(=O)c1ccccc1O	11.2µM*	-18.1	15.3%	11.4%	15.8µM*
COc1ccc(NC(=O)CN2CCOCC2)cc1	21.2%	-10.0	8.7%	12.8%	-6.3%
CCOc1cc2c(cc1OCC)CN(CC(=O)Nc1ccccc1C(=O)NC1CC1)CC2	·	-10.5	-5.8%	-4.4%	·
CCOc1ccc(/C=N/NC(=O)c2c(-c3ccccc3)noc2C)cc1	?	2.2	-8.2%	-5.3%	?
CCN(CC)CC(=O)Nc1sc(C)cc1C(=O)c1ccccc1	7.08µM*	4.3	-15.7%	-2.0%	?
N#CC(C#N)=Cc1ccc(OC(=O)c2ccccn2)cc1	12.6µM*	0.9	-0.9%	43.6%	-25.1%
c1ccc(-c2ccc(-c3nc(-c4ccccn4)no3)cc2)cc1	2.51µM*	?	-14.1%	-13.7%	1.41µM*
O=C(CSc1ccccn1)N/N=C/c1cc([N+](=O)[O-])ccc1O	2µM*	-13.4	-34.6%	2.4%	7.08µM*
CCN(C(=O)c1ccc(S(=O)(=O)N2CCCC2)cc1)C1CCS(=O)(=O)C1 (centres undefined)	·	-6.4	-8.9%	16.5%	·
c1ccc(-c2noc(-c3cccc4ccccc34)n2)nc1	?	13.6	1.4%	-7.2%	10µM*
C[C@H]1CN([C@@H](C)CO)C(=O)c2cc(C#CC3(O)CCCC3)cnc2O[C@H]1CN(C)C(=O)C1CC1	·	·	9.0%	·	·
COc1cccc(NC(=S)N(Cc2ccco2)C(C)c2ccco2)c1 (centres undefined)	?	-4.2	3.0%	-15.3%	17.8µM*
Cc1noc(C)c1-c1ccc2ncnc(NCc3cccn3C)c2c1	-2.1%	·	·	·	7.3%
O=c1c2ccccc2c(=O)n2n1Cc1ccccc1C2	?	20.3	-27.6%	0.0%	24.2%
Nc1nonc1-n1nnc(C(=O)N/N=C/c2ccco2)c1-c1ccccc1	?	11.9	8.3%	32.2%	?
COc1ccc(CNc2ccccc2C(=O)NCc2ccccc2)cc1COc1ccc(NC(C)=O)cc1	·	8.8	·	·	·
Cc1cc(O)c(/C=N/OCc2ccc(Cl)cc2Cl)c(=O)o1	12.6µM*	-15.1	7.5%	-1.1%	?
COc1ccc(-c2nn(-c3ccccc3)cc2C(=O)N/N=C/c2ccc([N+](=O)[O-])o2)cc1	-4.0%	-86.0*	-35.6%	-5.9%	2.1%[10 µM]
SMILES	RORg inh	Giardia kill	Integrin act MD	ERG Ets-DNA blk	VP16 counter
O=C(CNc1ccc2ccccc2c1)N/N=C/c1ccc(C(=O)O)cc1	-17.7%	-1.0	-5.1%	-7.5%	-0.3%
CC1(C)CC(=O)c2sc(NC(=O)c3cccs3)nc2C1	5.01µM*	-95.7*	15.5%	9.3%	5.62µM*
S=c1[nH]ccn1Cc1ccccc1	11.2µM*	0.0	-7.4%	-5.6%	?
O=C(N/N=C\c1cc(Cl)ccc1O)c1ccc(S(=O)(=O)N2CCCCC2)cc1	5.01µM*	-23.4	-36.1%	5.7%	3.55µM*
CCOc1ccc(NC(=O)CN2CC(c3ccccc3)CC2=O)cc1 (centres undefined)	?	?	14.2%	-4.7%	10.2%
COc1ccc(NC(=O)C(=O)N2N=C(C(C)C)CC2(O)C(F)(F)F)cc1 (centres undefined)	7.94µM*	6.9	24.2%	·	?
COc1ccc2oc(C(=O)OC/C(O)=C(\C#N)c3nc4ccccc4[nH]3)c(C)c2c1	?	-0.8	3.8%	10.1%	-1.3%
Cc1cc(NC(=O)CSc2nc3ccccc3c(=O)n2Cc2ccc(F)cc2)no1	?	-13.9	7.6%	2.2%	-18.4%
N#CCCn1cc(/C=N/NC(N)=S)c(-c2ccccc2)n1	6.31µM*	3.1	-5.7%	0.3%	7.08µM*
